The source of these data is PubChem BioAssay (NCI).

What all share (assay): NCI-60 one-dose screen, 48 h (100 = growth as untreated, 0 = no growth, -100 = all killed)
Settings in all cases: 10 µM unless noted

Experiment [1] relates to NCI-H23 lung.
Experiment [2] has as its system NCI-H226 lung.
Experiment [3] concerns NCI-H322M lung.
In experiment [4] the test system is HOP-62 NSCLC.
Experiment [5] has as its system NCI-H460 lung.
Experiment [6] has as its system HOP-92 NSCLC.
For experiment [7], the system named is NCI-H522 lung.
Experiment [8] concerns A549/ATCC NSCLC.
For experiment [9], the system named is 786-0 renal.
The test system of experiment [10] is COLO 205 colon.

The panel holds about 83,000 compounds, 20% with a hit somewhere; the sample as a whole holds those more often.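 Assay: single dose, 48 h. Readout: percent growth (0 = no net growth; negative = cell death). Active: <10.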 Values without a mark were called inactive. The source made the active and inactive calls.

On to `CC(C)[C@H](CN)NC[C@H](C)NS(=O)(=O)c1ccc(C(C)(C)C)cc1`, for which the growth in experiment [1] is 97%; in experiment [2], 74.2%; in experiment [3], 101%; in experiment [4], 94.6%; in experiment [5] it was 100%; in experiment [6], 71.9%. The growth in experiment [7] was 96.2%; in experiment [8], 98.7%; in experiment [9] it was 90.3%; in experiment [10], 105%.

Turning to `CC(=O)Nc1nonc1-c1nc2ccccc2n1Cc1ccc(C(C)(C)C)cc1`, the growth is 86.7% in experiment [1]; 76.6% in [2]; 83% in experiment [3]; 101% in [4]; 79.3% in [5]; 57.1% in experiment [6]. Further, the growth in [7] is 85.1%; in [8], 72.2%; in experiment [9] it was 70.2%; in experiment [10], 98.5%.

Turning to `COc1ccc(/C=C2\N=C(c3cccnc3)N(c3ccccc3)NC2=O)cc1`, the growth in [1] is 95.8%; in experiment [2] it was 86.8%; in [3], 94.3%; in [4] it was 109%; in experiment [5], 96.4%; in [6], 22.9%. The growth in experiment [7] is 98.2%; in [8], 95.7%; in [9], 100%; in experiment [10], 113%.

Turning to `CC(C)(C)c1ccc(Cn2c(-c3nonc3N)nc3ccccc32)cc1`, the growth is 70.7% in experiment [1]; 83.4% in [2]; 83% in [3]; 82.1% in [4]; 86% in [5]; 64.3% in [6]. In addition, the growth is 49.3% in experiment [7], 68.4% in experiment [8], 80.4% in experiment [9] and 67.2% in [10].

For `COc1ccc(C2C3=C(COC3=O)N(CCO)c3cc(OC)c(OC)cc32)cc1` (stereo not given), the growth is 106% in experiment [1]; 101% in experiment [2]; 104% in [3]; 95.7% in [4]; 105% in experiment [5]; 86.9% in experiment [6]. The growth in [7] is 92.8%; in [8] it was 108%; in experiment [9], 96.3%; in experiment [10] it was 110%.

`CC(=O)c1ccc(-n2c(-c3cc(-c4ccsc4)n[nH]3)n[nH]c2=S)cc1`: the growth in [1] is 102%; in experiment [2], 99.6%; in experiment [3], 101%; in [4], 112%; in [5], 105%; in experiment [6], 89.9%. Also, the growth was 82.6% in experiment [7], 98.3% in experiment [8], 101% in experiment [9] and 117% in [10].

`O=C(Nc1ccc(Br)cc1)Nc1ccccc1Cl`: the growth was 63.2% in [1]; 80% in [2]; 119% in experiment [3]; 92.7% in [4]; 93.3% in experiment [5]; 90.5% in experiment [6]. The growth is 56.8% in experiment [7], 82.5% in [8], 83.4% in experiment [9] and 106% in [10].

For the molecule `CCc1ccc2c(c1)N(CCO)C1=C(C(=O)OC1)C2c1cccc(Br)c1` (stereo not given), the growth in experiment [1] was 40.9%; in experiment [2] it was 39.5%; in experiment [3], 38.9%; in [4] it was 31%; in experiment [5] it was 11.2%; in experiment [6], 75.6%. In addition, the growth in [7] was -26.3% (active); in [8] it was 29.2%; in experiment [9], 34.4%; in experiment [10], 5.9% (active).

Take `Nc1nc(N)c2cc(Sc3ccc(Cl)cc3)ccc2n1`: the growth in [1] was 33.6%; in [2], 48.9%; in experiment [3], 27.7%; in [4], 53.1%; in experiment [5], 13.4%; in experiment [6], 6.59% (active). The growth was 21% in [7], 15.2% in experiment [8], 28% in experiment [9] and -45.6% (active) in experiment [10].

In the case of `COc1ccc(C2=Nn3c(nnc3-c3ccc(Cl)cc3N)SC2)cc1`, the growth in [1] was 105%; in experiment [2], 102%; in experiment [3], 109%; in [4] it was 103%; in experiment [5], 104%; in experiment [6], 94.1%. Moreover, the growth is 85.6% in [7], 103% in experiment [8], 107% in experiment [9] and 108% in experiment [10].

As to `CCOC(=O)Nc1ccc2nc(-c3cscn3)[nH]c2c1`, the growth is 71.6% in [1]; 63.5% in experiment [2]; 63.1% in experiment [3]; 54.1% in [4]; 21.7% in experiment [5]; 114% in experiment [6]. In addition, the growth in experiment [7] is 43.7%; in [8], 45%; in experiment [9], 67.7%; in [10], 29%.

Turning to `Cc1cc(C)c2c(n1)sc1c(Nc3ccc(OCc4ccccc4)cc3)ncnc12`, the growth in experiment [1] is 101%; in [2], 96.2%; in experiment [3], 92.8%; in experiment [4], 101%; in experiment [5], 98.8%; in [6], 88.2%. In addition, the growth in [7] was 90.1%; in experiment [8], 101%; in experiment [9], 97.8%; in [10], 111%.

With `OC(c1cc2cc(Cl)ccc2c2cc(C(F)(F)F)ccc12)C1CCCCN1` (stereo not given), the growth in [1] is -78.8% (active); in experiment [2], -73% (active); in experiment [3] it was -42.7% (active); in experiment [4], -92.3% (active); in [5], -67.8% (active); in experiment [6] it was -76.1% (active). Also, the growth was -89.6% (active) in [7], -85.9% (active) in experiment [8], -67.5% (active) in experiment [9] and -87.2% (active) in experiment [10].

On to `CNCCCNc1ccnc2cc(Cl)ccc12`, for which the growth was -50.4% (active) in experiment [1]; -17.6% (active) in experiment [2]; -40.7% (active) in [3]; -27.1% (active) in experiment [4]; -28.2% (active) in experiment [5]; -17.9% (active) in experiment [6]. Also, the growth in experiment [7] is -62.3% (active); in experiment [8], 1.29% (active); in [9] it was 3.83% (active); in experiment [10] it was -88.9% (active).
